# The supplement of paper PMC7724964
# B1: unnamed (peptide)
# chain: MPPWTEDAESWHMWLI
# B2: unnamed (peptide)
# chain: QIWSLWVEGMMYQPDN
# B3: unnamed (peptide)
# chain: QMIEFWTEEEIMHWVH
# B4: unnamed (peptide)
# chain: NLETWAWPPWPQEFND
# B5: unnamed (peptide)
# chain: QRTMAWKSEDHLMPQS
# B6: unnamed (peptide)
# chain: RWEPHAWQADQVEATK
# B7: unnamed (peptide)
# chain: LDSFWDAENVIRSIMI
# B8: unnamed (peptide)
# chain: ETQDPPEVRQYTMVSR
# B9: unnamed (peptide)
# chain: WGSEDTQYWLEYVNSV
# B10: unnamed (peptide)
# chain: NWDIWPDWPPTQSVMW
# B11: unnamed (peptide)
# chain: FELAGRWEPLMMYEWV
# B12: unnamed (peptide)
# chain: RTEYLNWQEHRTVSKE
# B13: unnamed (peptide)
# chain: DNFENWIENWLLEYNG
# B14: unnamed (peptide)
# chain: IKETAHMDERPKMISR
# B15: unnamed (peptide)
# chain: RTEPYVHQQPTPQAPA
# B16: unnamed (peptide)
# chain: SARTSHWVPMEWNHLQ
# B17: unnamed (peptide)
# chain: WPDDLDWGTWLETLPL
# B18: unnamed (peptide)
# chain: SARSEPYPSTNFTWTH
# B19: unnamed (peptide)
# chain: LWDWTPETEQWFQEIV
# B20: unnamed (peptide)
# chain: HPQEWSAEEIMVGILY
# B21: unnamed (peptide)
# chain: FPQMWQSPDFWEDWLL
# B22: unnamed (peptide)
# chain: WPPAPPTEQHRQMWAK
# B23: unnamed (peptide)
# chain: AARTQWYLAAVAEQAP
# B24: unnamed (peptide)
# chain: QQVFQDHSNHQMMISR
# B25: unnamed (peptide)
# chain: PEQERINRKTYQMVSR
# B26: unnamed (peptide)
# chain: KKPVPMRWEHTYTETM
# B27: unnamed (peptide)
# chain: ARTWYMHQQEAMADQK
# B28: unnamed (peptide)
# chain: WWEQDQDWEEFVNAIE
# B29: unnamed (peptide)
# chain: HEIWETDWQWIIDQAY
# B30: unnamed (peptide)
# chain: PAWPPWPAEAVWEATK
# B31: unnamed (peptide)
# chain: SARTGYDNYLKPSSQQ
# B32: unnamed (peptide)
# chain: MMPTTEDGWEMWLAEL
# B33: unnamed (peptide)
# chain: NARTDAWWSQQSLQQH
# B34: unnamed (peptide)
# chain: LTGEIWDAEKVIHYVM
# B35: unnamed (peptide)
# chain: APVVHDFDAYKMLMQL
# B36: unnamed (peptide)
# chain: LDMFWPEPPMFNREIP
# B37: unnamed (peptide)
# chain: TAHDWIDEWLVQAMLQ
# B38: unnamed (peptide)
# chain: DPYWVWPDLPHNVSHP
# B39: unnamed (peptide)
# chain: VDDQEWPNMEMLLGIV
# B40: unnamed (peptide)
# chain: RTDPEQYQRTMMVPRG
# B41: unnamed (peptide)
# chain: YWDAGEVMAQIIQSAH
# B42: unnamed (peptide)
# chain: FDTPLWEQAMWEALGE
# B43: unnamed (peptide)
# chain: SDDWFFDLTHSIISTD
# B44: unnamed (peptide)
# chain: PRYKPHNRTEPVPLMA
# B45: unnamed (peptide)
# chain: RTEPYQWMKAAGFPTS
# B46: unnamed (peptide)
# chain: AARTHAQEYHKGIMAS
# B47: unnamed (peptide)
# chain: GAARTQGVEWHSQHSH
# B48: unnamed (peptide)
# chain: QRTMAWKSENHLMPHS
# B49: unnamed (peptide)
# chain: EYHPRWGYIMAQASDS
# B50: unnamed (peptide)
# chain: DNWYWEAWDAAFLTNG
# B51: unnamed (peptide)
# chain: NTVEWQDMEGHLLGIV
# B52: unnamed (peptide)
# chain: WDPQADWQEQVQYWLV
# B53: unnamed (peptide)
# chain: VEFWWSDTSARTLPFK
# B54: unnamed (peptide)
# chain: STQKDNNWPLPPVMEE
# B55: unnamed (peptide)
# chain: VPSLVMPQDQPVMVSR
# B56: unnamed (peptide)
# chain: GRWVPWDQNVTTSDES
# B57: unnamed (peptide)
# chain: GRWVPVQDVPRFEIED
# Experiments:
# Assay in all cases: phage ELISA signal ratio (GST-PRM binding over GST background); higher = stronger binding of peptide-phage to the PRM
# [1] = biological target: T1, VCL 1-259 Vinculin (domain begin residue: 1, domain end residue: 259), P18206
# T1 chain: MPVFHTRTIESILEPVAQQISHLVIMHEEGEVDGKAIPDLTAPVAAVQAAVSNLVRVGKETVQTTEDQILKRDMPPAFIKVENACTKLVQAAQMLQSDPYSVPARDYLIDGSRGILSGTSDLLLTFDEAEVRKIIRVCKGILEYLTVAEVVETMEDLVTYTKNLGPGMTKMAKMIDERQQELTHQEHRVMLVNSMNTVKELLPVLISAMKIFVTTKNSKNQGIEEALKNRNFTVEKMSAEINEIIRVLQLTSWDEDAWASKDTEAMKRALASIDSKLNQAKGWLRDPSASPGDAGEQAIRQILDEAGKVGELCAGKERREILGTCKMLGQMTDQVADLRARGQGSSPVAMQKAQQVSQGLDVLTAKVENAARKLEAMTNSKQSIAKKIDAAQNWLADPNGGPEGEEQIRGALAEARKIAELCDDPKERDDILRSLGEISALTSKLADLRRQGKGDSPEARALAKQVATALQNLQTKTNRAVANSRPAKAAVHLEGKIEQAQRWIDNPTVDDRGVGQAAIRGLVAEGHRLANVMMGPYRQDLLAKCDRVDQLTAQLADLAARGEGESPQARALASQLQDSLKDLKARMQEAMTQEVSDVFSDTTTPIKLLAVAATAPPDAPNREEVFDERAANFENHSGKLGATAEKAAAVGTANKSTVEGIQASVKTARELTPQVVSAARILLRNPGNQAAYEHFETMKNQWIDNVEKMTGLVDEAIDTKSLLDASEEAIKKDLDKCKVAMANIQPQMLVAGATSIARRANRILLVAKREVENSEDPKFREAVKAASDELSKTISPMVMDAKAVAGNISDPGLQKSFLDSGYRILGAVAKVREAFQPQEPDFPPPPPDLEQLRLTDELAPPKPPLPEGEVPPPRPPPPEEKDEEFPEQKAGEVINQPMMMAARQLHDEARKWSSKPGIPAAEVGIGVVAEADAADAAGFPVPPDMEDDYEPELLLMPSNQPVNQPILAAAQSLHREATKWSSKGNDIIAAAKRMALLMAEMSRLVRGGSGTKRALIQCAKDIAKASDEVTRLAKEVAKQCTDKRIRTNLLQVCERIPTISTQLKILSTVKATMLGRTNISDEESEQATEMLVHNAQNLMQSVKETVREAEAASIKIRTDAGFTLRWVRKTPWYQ
# Outline: (§1)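 Human peptide recognition domains were expressed in 96-well plates as fusions to the C-terminus of glutathione S-transferase (GST) and selected against an M13 phage library displaying randomized hexadecapeptides, cysteine-free and glycine-flanked, on the gene-8 major coat protein. Five selection rounds were run, and approximately 48 individual clones from rounds 4 and 5 were tested by phage ELISA. Each value is the ELISA signal on the GST-domain fusion divided by the signal on GST alone. Positive clones were sequenced.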
# [2] = biological target: T2, WDR74 1-387 WD40 (domain begin residue: 1, domain end residue: 387), Q6RFH5
# T2 chain: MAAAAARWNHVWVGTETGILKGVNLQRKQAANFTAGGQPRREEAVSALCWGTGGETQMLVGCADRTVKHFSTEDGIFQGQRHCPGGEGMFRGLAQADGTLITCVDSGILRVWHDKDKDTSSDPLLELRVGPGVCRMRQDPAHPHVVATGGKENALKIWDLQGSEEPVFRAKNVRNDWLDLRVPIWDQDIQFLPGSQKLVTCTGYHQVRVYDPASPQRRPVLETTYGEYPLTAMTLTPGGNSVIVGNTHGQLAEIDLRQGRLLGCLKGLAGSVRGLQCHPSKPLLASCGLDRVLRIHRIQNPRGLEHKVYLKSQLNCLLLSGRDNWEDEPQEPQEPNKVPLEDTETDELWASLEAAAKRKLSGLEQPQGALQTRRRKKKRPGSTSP
# Outline: as §1
# [3] = biological target: VASP 1-114 WH1 (domain begin residue: 1, domain end residue: 114), P50552
# Chain of VASP 1-114 WH1 (domain begin residue: 1, domain end residue: 114), P50552 (P50552 whole entry): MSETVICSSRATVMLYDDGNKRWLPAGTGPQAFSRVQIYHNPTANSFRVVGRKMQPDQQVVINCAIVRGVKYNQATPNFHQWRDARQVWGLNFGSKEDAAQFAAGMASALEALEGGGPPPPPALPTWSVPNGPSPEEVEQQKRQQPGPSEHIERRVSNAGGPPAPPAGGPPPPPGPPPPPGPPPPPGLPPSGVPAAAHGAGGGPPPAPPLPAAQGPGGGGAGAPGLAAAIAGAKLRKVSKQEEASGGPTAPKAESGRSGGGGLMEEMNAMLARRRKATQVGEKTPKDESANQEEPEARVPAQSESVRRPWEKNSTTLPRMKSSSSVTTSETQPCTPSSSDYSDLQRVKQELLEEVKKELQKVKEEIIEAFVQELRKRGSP
# Outline: as §1
# [4] = biological target: WDR5 20-334 WD40 (domain begin residue: 20, domain end residue: 334), P61964
# Outline: as §1
binder,measurement,setting,value
B1,phage ELISA signal ratio,[1],14.8
B2,phage ELISA signal ratio,[2],2.75
B3,phage ELISA signal ratio,[1],13.6
B4,phage ELISA signal ratio,[3],23.3
B5,phage ELISA signal ratio,[4],14.9
B6,phage ELISA signal ratio,[4],14
B7,phage ELISA signal ratio,[1],12.9
B8,phage ELISA signal ratio,[4],13.8
B9,phage ELISA signal ratio,[1],24.6
B10,phage ELISA signal ratio,[3],5.89
B11,phage ELISA signal ratio,[4],12.8
B12,phage ELISA signal ratio,[4],11
B13,phage ELISA signal ratio,[1],9.78
B14,phage ELISA signal ratio,[4],15.8
B15,phage ELISA signal ratio,[4],12.4
B16,phage ELISA signal ratio,[4],14
B17,phage ELISA signal ratio,[1],13.3
B18,phage ELISA signal ratio,[4],25.7
B19,phage ELISA signal ratio,[1],13.5
B20,phage ELISA signal ratio,[1],14.1
B21,phage ELISA signal ratio,[1],12.6
B22,phage ELISA signal ratio,[3],7.1
B23,phage ELISA signal ratio,[4],12.9
B24,phage ELISA signal ratio,[4],14
B25,phage ELISA signal ratio,[4],13
B26,phage ELISA signal ratio,[4],20.2
B27,phage ELISA signal ratio,[4],26.3
B28,phage ELISA signal ratio,[1],16.9
B29,phage ELISA signal ratio,[1],20.4
B30,phage ELISA signal ratio,[3],12.3
B31,phage ELISA signal ratio,[4],22
B32,phage ELISA signal ratio,[1],21.4
B33,phage ELISA signal ratio,[4],9.86
B34,phage ELISA signal ratio,[1],11.1
B35,phage ELISA signal ratio,[1],17.2
B36,phage ELISA signal ratio,[3],24.9
B37,phage ELISA signal ratio,[1],20.3
B38,phage ELISA signal ratio,[3],19.2
B39,phage ELISA signal ratio,[1],17.4
B40,phage ELISA signal ratio,[4],12.1
B41,phage ELISA signal ratio,[1],11.9
B42,phage ELISA signal ratio,[1],13.2
B43,phage ELISA signal ratio,[1],18.4
B44,phage ELISA signal ratio,[4],18.7
B45,phage ELISA signal ratio,[4],9.24
B46,phage ELISA signal ratio,[4],21.6
B47,phage ELISA signal ratio,[4],14.9
B48,phage ELISA signal ratio,[4],16.4
B49,phage ELISA signal ratio,[4],11
B50,phage ELISA signal ratio,[1],20.4
B51,phage ELISA signal ratio,[1],15.3
B52,phage ELISA signal ratio,[1],20.4
B53,phage ELISA signal ratio,[4],9.42
B54,phage ELISA signal ratio,[3],21.6
B55,phage ELISA signal ratio,[4],12.8
B56,phage ELISA signal ratio,[4],23.4
B57,phage ELISA signal ratio,[4],19
